Measured values from PubChem BioAssay (NCI).
The panel holds about 83,000 compounds, 20% with a hit somewhere; the sample as a whole holds those more often.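 Treatment: one concentration, 48 hours, 96-well format. Scoring: percent growth, with anything below 10 considered active.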 Calls of active or inactive are those of the source.

Columns and labels:
Assay in all cases: NCI-60 one-dose screen, 48 h (100 = growth as untreated, 0 = no growth, -100 = all killed)
Conditions in all cases: 10 µM unless noted
[1] = tested on: NCI-H23 lung
[2] = tested on: NCI-H226 lung
[3] = tested on: NCI-H322M lung
[4] = tested on: HOP-62 NSCLC
[5] = tested on: NCI-H460 lung
[6] = tested on: HOP-92 NSCLC
[7] = tested on: NCI-H522 lung
[8] = tested on: A549/ATCC NSCLC
[9] = tested on: 786-0 renal
[10] = tested on: COLO 205 colon

Measured: growth

CCCCCCCCCCCCCCCCCC(=O)Nc1ccc(OC)cc1
inactive: [1] 105% | [2] 103% | [3] 102% | [4] 101% | [5] 109% | [6] 102% | [7] 88.2% | [8] 104% | [9] 102% | [10] 120%

COc1ccc(SC2c3cc(OC)ccc3Oc3nc(N)c(C#N)c(N)c32)cc1 (stereo not given)
inactive: [1] 85.6% | [2] 87.1% | [3] 83.5% | [4] 68.2% | [5] 74.3% | [6] 116% | [7] 78.4% | [8] 95.8% | [9] 74.8% | [10] 101%

Cn1cc(Nc2ncnc(-c3ccc(N4CCCC4)c(C#N)c3)n2)cn1
active: [7] 8.98%
inactive: [1] 86% | [2] 60.6% | [3] 50.5% | [4] 90.3% | [5] 50.1% | [6] 97.6% | [8] 83.7% | [9] 59.8% | [10] 72%

NCCCCn1c(SCCc2c[nH]c3ccccc23)nnc1-c1ccc2ccccc2n1
inactive: [1] 11.4% | [2] 55.2% | [3] 18.1%
active: [4] -49.7% | [5] -76.9% | [6] -8.52% | [7] -73.1% | [8] 8.17% | [9] -92.3% | [10] -66.6%

COc1ccc(N=Nc2c(N)nn3c(-c4cc5cc(Br)ccc5oc4=O)ccnc23)cc1
inactive: [3] 30.1% | [8] 39.3% | [10] 35.8%
active: [1] -4.72% | [2] -42.1% | [4] 2.1% | [5] 3.1% | [6] -3.29% | [7] 0.558% | [9] 5.11%

CCOc1ccc(-c2cc(-c3cc(C(C)C)c(O)cc3C)nn2-c2ccc(S(N)(=O)=O)cc2)cc1
inactive: [1] 27.6% | [2] 67.4% | [3] 66.6% | [4] 65.4% | [5] 23.9% | [6] 47.4% | [8] 32% | [9] 37.1% | [10] 131%
active: [7] 1.3%

Cc1ccc(S(=O)(=O)N(CCn2ccnc2[N+](=O)[O-])CCn2ccnc2[N+](=O)[O-])cc1
inactive: [1] 104% | [2] 100% | [3] 107% | [4] 108% | [5] 109% | [6] 106% | [7] 91.5% | [8] 102% | [9] 101% | [10] 111%

COc1ccc(NC(=O)Cn2c(/C=C/c3ccc([N+](=O)[O-])cc3)nc3ccccc3c2=O)cc1
inactive: [1] 34.9% | [2] 21.2% | [3] 70.2% | [4] 33.2% | [5] 42.3% | [7] 73% | [8] 75.9% | [10] 85.3%
active: [6] -12% | [9] 9.31%

CCCn1c(NC(=O)c2cccc(C(N)=O)c2)nc2cc(CN3CCCCC3)ccc21
active: [9] 9.97%
inactive: [1] 88.1% | [2] 101% | [3] 92% | [4] 95.8% | [5] 101% | [6] 84.8% | [7] 83.1% | [8] 95.7% | [10] 88.7%

O=C(Cc1c(-c2ccccc2[N+](=O)[O-])n(-c2ncnc3c2c(-c2ccccc2)c(-c2ccccc2)n3Cc2ccccc2)[nH]c1=O)c1ccc(Cl)c(Cl)c1
active: [1] 9.58% | [6] -3.98% | [7] -10.1%
inactive: [2] 24.7% | [3] 42.7% | [4] 49.3% | [5] 15.9% | [8] 25.6% | [9] 36.2% | [10] 43.1%

COc1ccc2[nH]c(O)c(N=NC(=O)c3ccc4nc(-c5ccc(Cl)cc5)[nH]c4c3)c2c1
inactive: [1] 65.6% | [2] 77.5% | [3] 85.9% | [4] 48.9% | [5] 101% | [6] 73.3% | [7] 35.3% | [8] 113% | [9] 90.6% | [10] 18%

CN(CCSSCCN1CCOCC1)C(=O)Oc1cc2c(c3ccccc13)[C@H](CCl)CN2C(=O)c1cc2cc(OCCCN3CCC3)ccc2[nH]1
active: [1] -67.5% | [2] -11.7% | [3] -3.1% | [4] -64.7% | [5] -23.3% | [6] -14.1% | [7] -66.4% | [8] -45.8% | [9] -35% | [10] -74%

COC(=O)c1c(C(=O)OC)c2ccc3c4ccccc4ccc3n2c1C(=O)OC
inactive: [1] 102% | [2] 100% | [3] 101% | [4] 110% | [5] 111% | [6] 97.5% | [7] 100% | [8] 97.2% | [9] 100% | [10] 115%

Nc1nn2c(-c3cc4cc(Br)ccc4oc3=O)ccnc2c1N=Nc1ccc(Br)cc1
inactive: [3] 23.7% | [5] 15% | [7] 24.6% | [8] 39.6% | [9] 13.8% | [10] 35.8%
active: [1] -7.78% | [2] -25% | [4] -11.9% | [6] -5.4%

O=C(NC(=S)N1CCN(c2ncnc3c2cnn3-c2ccccc2)CC1)c1ccc(F)cc1
inactive: [1] 77.5% | [2] 84.9% | [3] 75.8% | [4] 70.6% | [5] 43.8% | [6] 67.9% | [7] 57.6% | [8] 76.2% | [9] 98.6% | [10] 90.4%

COc1ccc(-c2nc3ccccc3n2CC(=O)N=Nc2c(O)[nH]c3ccc(OC)cc23)cc1
inactive: [1] 89.7% | [3] 89.4% | [4] 67.4% | [5] 10.5% | [7] 47.8% | [8] 37% | [9] 42.4% | [10] 36%
active: [2] -18.8% | [6] -7.89%

COc1c(B(O)O)cccc1-c1nc2ccc3cn[nH]c3c2c2c1CCCC2
inactive: [1] 72.8% | [2] 49.5% | [3] 67.7% | [4] 68.7% | [5] 56.8% | [6] 27.2% | [7] 62.6% | [8] 41.9% | [9] 31.8% | [10] 71.7%

COc1ccc(/C=C/C(=O)c2ccc(OC)c(S(N)(=O)=O)c2)c(C(F)(F)F)c1
inactive: [8] 10.6%
active: [1] -78.3% | [2] -40.9% | [3] -2.93% | [4] -5.21% | [5] 4.78% | [6] 6.4% | [7] 9.43% | [9] -82% | [10] 4.9%
